Measured values: the supplement of paper PMC3334620
Over roughly 33,000 sequences, “E-score (-0.5 to 0.5)” has its median near -0.035; the highest 2% begin near 0.34. The full list was thinned out, with the highest values kept by preference.

What follows are sequences tested against T1, Mot3 (UniProt P54785) (assay: PBM E-score (8-mer binding enrichment) (E-score (-0.5 to 0.5)); higher = stronger / more preferred TF binding). Settings: protein concentration: 200 nM; construct: GST-full length.
T1 sequence: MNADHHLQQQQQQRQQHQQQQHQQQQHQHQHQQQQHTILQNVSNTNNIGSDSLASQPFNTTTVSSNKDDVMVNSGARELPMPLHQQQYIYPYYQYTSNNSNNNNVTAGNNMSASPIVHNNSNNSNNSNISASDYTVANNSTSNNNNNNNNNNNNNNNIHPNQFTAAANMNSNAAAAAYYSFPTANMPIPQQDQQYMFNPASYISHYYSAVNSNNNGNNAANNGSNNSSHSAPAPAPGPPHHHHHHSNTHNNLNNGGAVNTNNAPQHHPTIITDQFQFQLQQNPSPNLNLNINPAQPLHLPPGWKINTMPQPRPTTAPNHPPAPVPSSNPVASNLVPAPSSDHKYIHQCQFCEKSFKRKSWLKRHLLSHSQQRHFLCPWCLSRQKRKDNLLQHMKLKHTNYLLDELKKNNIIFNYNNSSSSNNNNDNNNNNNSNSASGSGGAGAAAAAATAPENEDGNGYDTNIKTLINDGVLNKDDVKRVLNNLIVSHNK
Summary of the method: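 Detection of bound protein used fluorescent anti-GST, with scans normalised by masliner. The proteins were GST-tagged yeast transcription factors applied at about 100-200 nM to universal all-10-mer Agilent arrays made double-stranded by primer extension. Each ungapped eight-base word, pooled with its reverse complement, was scored with an E-score from the Universal PBM Analysis Suite.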

Sequence | PBM E-score
GACGCCCA | -0.158
AGTGGCCA | -0.158
GGTCCTTA | -0.152
ACAGATCG | -0.134
GCGCCTTA | 0.31
GAGGCTAA | -0.134
ACAGGCAG | 0.239
AAAGGGCC | -0.132
ACACAGCG | 0.318
GGGGCACA | -0.202
AAGCACCG | -0.206
CGATGTAG | 0.103
TGCCTAAA | 0.476
GTAAGTAA | 0.169
GAAGCTAC | -0.0982
GATAGGGA | -0.155
GTAGCCTA | 0.177
CATGTACA | 0.387
AATGTGTA | 0.289
GGTTTACA | 0.333
AACCGACA | 0.0529
CGATCGCG | -0.102
CAGACATG | 0.106
ATCATGTA | 0.392
CGGAAAAA | 0.0869

Sequence | PBM E-score
ACTGTGTA | 0.349
CGAAGGCC | -0.0438
ACACACGG | 0.182
AAAGCACC | -0.0982
GGCCTAAA | 0.0327
AGTGCCTC | 0.405
ATAGGCAG | 0.234
ATACAGGA | 0.173
ACACGTTA | 0.345
ACGTGTTC | 0.221
CACTGTGA | -0.103
GCGTTGGA | 0.0942
GCCACAGA | -0.0635
AGTGTTTA | 0.126
CCGTGTAC | 0.34
ATGCTTAG | 0.0516
GGATTACA | 0.371
CTAGGAAC | 0.372
ATGTAGGA | 0.158
AGGGTAGG | 0.0464
AGAAAGAG | -0.195
AGGCCTCC | -0.166
CATACATG | 0.291
ACACACGC | 0.174
AACTTAAA | 0.212

Sequence | PBM E-score
ACACGCGA | 0.292
GCCTGCGA | 0.35
GTGTACAC | 0.344
AACACGTC | 0.316
AACTCTAG | 0.00906
GTGCCTCA | 0.454
GTCTGTAA | 0.149
CTGTAAAG | 0.24
CTGAGGCA | 0.257
CAGAAACG | 0.0904
CCCTCTCG | -0.33
ACCTGTCA | -0.0178
AGGAAACG | 0.339
AATGCCTG | 0.352
CACATACA | 0.239
AACACGAC | 0.344
TGGCAACA | 0.118
CCCAGTGA | -0.203
ACATGTAT | 0.357
CGACTTTC | 0.0333
GCCTCCGA | 0.0149
TGCCTTAA | 0.471
CAAAGGCC | -0.151
AGTACACA | 0.313
ATCAGGCC | -0.0425

Sequence | PBM E-score
ACACGGGT | 0.348
AGAATGGA | -0.0583
GATCCATA | -0.201
CTAGCGGA | -0.00619
GTGTAAGA | 0.312
ACAACGGG | 0.07
GAGTCGAA | -0.0456
CCTCTAGA | -0.0256
ACTGGCTG | -0.261
ATTCCTAA | 0.105
ACATGCCC | 0.21
CTTTTCGA | -0.07
GATCGCAA | -0.129
TGAGAGAA | -0.0743
GCGTAACA | 0.196
CACATGTA | 0.344
CTGTTAAG | 0.259
CCTGCAGA | 0.303
CGTTGAGA | -0.183
CAAGGTAC | 0.376
ATTGTAAA | 0.3
ACGCATGC | 0.169
GACAGAAA | 0.0469
CACTGGCC | -0.267
CGGGTACC | 0.0123

Sequence | PBM E-score
CTGCCTAC | 0.264
AACATGTG | 0.278
GAATGTAA | 0.295
ATTAGGCC | -0.111
CTATGTAA | 0.41
AATGAGCC | -0.238
AACGTGCA | 0.136
CCTGTCGA | 0.342
AAAGTAGC | -0.0505
CCAGGTAC | 0.238
CATAGGAA | 0.231
AAGGCAAT | 0.479
GTGTTAAA | 0.384
AGCAAGGA | -0.0799
ATGCACTC | -0.061
AAACAGGC | 0.301
GCATGTCA | 0.26
TACATATA | 0.317
AAGGTGGC | -0.095
GAAGGCCC | 0.122
TTACCTAA | 0.285
GCGCAAGC | -0.172
ATAGGAAA | 0.429
AGCTACAT | 0.145
CCACACCC | -0.133

Sequence | PBM E-score
AATACGCT | 0.188
CGCCTAAC | 0.152
CACAGGTA | 0.352
AATTTTAC | 0.222
TCATTACA | 0.359
ACGTTCCT | 0.447
AAACAAGC | 0.0864
TAAAGGGA | 0.016
CGACATAA | 0.0835
ATAAGGCA | 0.46
AGTGTCGC | -0.0232
GCATTACA | 0.35
CTCGGATC | -0.235
GCCGCTAA | -0.0753
GGACAGCA | -0.224
ACGGCCTA | -0.0205
AACAGGAG | 0.0835
ACGTTCCG | -0.144
CCTGCAGC | 0.0434
TATAGTCA | 0.188
CTTACATC | 0.163
GATTAGCA | -0.0223
CTGCCTGC | 0.336
CCGTTGAG | -0.213
ACTGTGTG | 0.185

Sequence | PBM E-score
TCGTGCCA | -0.155
ATTACCTG | 0.336
ACTTGTAT | 0.173
CATTGGAG | -0.179
ACCATTTC | -0.123
GTGTGTTA | 0.348
CGTAGCCC | -0.0561
CTATACAC | 0.254
TAGGAACA | 0.416
TAAGGATA | -0.102
ACCGGTTC | -0.148
ACGTACGG | -0.163
ATAGGCGC | 0.249
CCAAGCGG | -0.135
CCGGTCAG | -0.335
AGTCCTCC | -0.221
ATACATCC | 0.201
GGGAACTA | -0.0385
TGAAGGCA | 0.483
ACACGCGG | 0.252
ATGTAAAC | 0.414
CGACCCTA | -0.148
AGTTAGAT | 0.0673
GAACATGC | 0.202
CCGGAAAG | -0.215

Sequence | PBM E-score
GTTCACGA | -0.101
CATGCATG | 0.0529
AGCATGGC | 0.0473
AAGCCCCT | -0.195
CGCTCCAC | -0.234
CGACATGC | 0.279
AGGGAAAT | -0.0244
CCTTAAGC | 0.0192
GTGAGCCA | -0.12
CAGGTAAG | 0.271
GGAGGCAA | 0.437
AGAGCACT | -0.0229
ACAAAAGA | 0.166
TACAGGCA | 0.484
AAGTAACC | 0.00035
AGAAGGCA | 0.475
GAAGGATA | -0.0542
CAGGCATC | 0.402
TAATTATA | 0.206
CTCAGGCA | 0.462
ACAGGTAA | 0.39
TATTTAGA | 0.184
GATGTATA | 0.195
CGCGACGC | -0.148
TAAAACGA | 0.0299

Sequence | PBM E-score
GGAGGCGA | -0.194
GTGATCGA | 0.11
AGTATGTA | 0.289
GACAGGCA | 0.483
ATAAAGGC | 0.186
GCGTCCCC | -0.362
CCACAACA | -0.0484
AGTCTATA | -0.0584
AGGCAACG | 0.485
CTGTAAAC | 0.295
CACAGGAC | -0.175
GTAGGAGA | -0.184
TAACATAA | 0.341
TGATTACA | 0.311
GGCTCGTA | 0.112
CATAGCGC | 0.0893
TGTAAAAA | 0.379
GATGTAAC | 0.175
ATGTTAAA | 0.392
AGCAAGGG | -0.137
